Among all 2,300 compounds or so, about 1,200 (52%) were called active. The rule behind the calls is not given here. So high a share suggests a set chosen from earlier hits. The list shows a part of the results. Results with a measured potency or affinity are listed apart.

The nature of the experiment: mammalian cell cytotoxicity, dose response, cytotoxicity control for M. tuberculosis inhibitor project (AID 435019).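 Note: lower values mean fewer viable cells so more cytotoxicity.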 To be noted: cytotoxicity counter-screen; series mostly up to 40 µM. Background: A counterscreen serves to expose hits that act by an unwanted route or on another target.
For `O=C(NC1CCCCCC1)c1ccccc1-c1ccccc1`, the molecule was classed as inactive.
Consider `COc1cc(N)c(Cl)cc1C(=O)N[C@H]1CCN(CCCOc2ccc(F)cc2)C[C@H]1OC`, for which the molecule was called inactive.
As to `N#CC(C(=O)Nc1ccccc1)=C1Nc2ccccc2N1`, the molecule was called inactive.
`Cc1ccccc1C(=O)Nc1ccccc1C(=O)NCC(C)C`: the molecule was called inactive.
As to `CSc1nc2nc3c(c(=O)n2[nH]1)CCCC3`, the call was inactive.
`c1ccc(CCNc2ncnc3c2cnn3-c2ccccc2)cc1`: the outcome was inactive.
Take `CCSc1ncc(/C=N/Nc2ccccc2)n1C`: the call was inactive.
With `CN1/C(=C\C(=O)C[n+]2ccc(C(=O)c3ccccc3)cc2)C(C)(C)c2ccccc21`, the call was inactive.
As for `CCCN(CC1CC1)C(=O)COC(=O)c1ccc2c(c1)C(=O)N(c1ccc(OCC)cc1)C2=O`, the result was inactive.
`CCOC(=O)c1ccc2c(c1)C(=O)N(C1CCCCC1)C2=O`: the result was inactive.
Under `CN(C)C=Nc1ccc2nn(-c3ccccc3)nc2c1` stands “inactive”; under `COC(=O)CSc1[nH]c2ccc(Br)cc2c1[N+](=O)[O-]`, “inactive”.
Consider `CCOC(=O)c1csc(-c2snnc2C)n1`, for which the molecule was classed as inactive.
Under `O=C(COC(=O)C1CC2CCCC(C1)C2=O)NNC(=O)c1ccccc1F` (stereo not given) stands “inactive”.
Regarding `Cn1nnc(NC(=S)NC(=O)c2ccc(-c3ccc(Br)cc3)o2)n1`, the outcome was inactive.
Regarding `NC(=S)NNc1ccc(Cl)c(Cl)c1`, the result was inactive.
For the molecule `Nc1ccc(C(=O)OCCCc2nc3cc4ccccc4cc3[nH]2)cc1`, the result was inactive.
Under `COCCOC(=O)c1ccc(NC(=O)COc2ccc([N+](=O)[O-])cc2)cc1` stands “inactive”.
Under `CS(=O)(=O)c1ncc(Cl)c(C(=O)Nc2ccc(OC(F)F)cc2)n1` stands “inactive”; under `CC1CCN(C(=O)C2CCN(c3nnc(-n4cccc4)s3)CC2)CC1`, “inactive”.
As to `COCc1nnc(NC(=O)C2CC(=O)N(c3ccc(C)c(Cl)c3)C2)s1` (stereo not given), the call was inactive.
Under `COc1ccc2c(c1)[C@@H]1[C@H](CO2)[C@H](c2ccccc2)[C@]2(C)C(=O)Nc3ccc(C)cc3C(=O)N12` stands “inactive”; under `CCC(=O)c1coc2ccc(O)cc12`, “inactive”; under `CCCCc1ccc(NC=C2C(=O)OC3(CCCCC3)OC2=O)cc1`, “inactive”.
As to `C#CCOC(=O)/C(=C/C=C/c1ccccc1)NC(=O)c1ccccc1`, the molecule was called inactive.
Under `Cc1ccc(C(=O)N/C(=C/c2ccco2)C(=O)OCN2C(=O)c3ccccc3C2=O)cc1` stands “inactive”.
Regarding `O=C(OCn1nnc2ccccc2c1=O)C1CCCCC1`, the outcome was inactive.
Under `CN1[C@@H]2CC[C@H]1CC(OC(=O)[C@H](CO)c1ccccc1)C2` (stereo not given in full) stands “inactive”.
For `CC(=O)c1cccc(NC(=S)NC2CCCCCCC2)c1`, the result was inactive.
With `Cc1[nH]nc2nc3c(c(OC(=O)c4ccccc4)c12)c(=O)n(C)c(=O)n3C`, the call was inactive.
`Cc1cc(/C=C(/C#N)c2cccc(F)c2)c(C)n1-c1cccnc1`: the molecule was called inactive.
With `N#Cc1cccc(NC(=O)N2CCC(c3nc4c(nnn4Cc4cccc(Cl)c4)c(=O)[nH]3)CC2)c1`, the result was inactive.
`CCOC(=O)c1ccc(Oc2nc(NC(C)(C)C)nc(N(C)C)n2)cc1`: the molecule was classed as inactive.
Under `CN(C)S(=O)(=O)c1cccc(NC(=O)CCc2nc3sc4c(c3c(=O)[nH]2)CCCC4)c1` stands “inactive”; under `Cc1cc(OCc2nc3ccccc3s2)ccc1N`, “inactive”; under `CCCC(=O)OCCNc1cc(SCCC(=O)OC)c2nonc2c1[N+](=O)[O-]`, “inactive”.
Under `CCOC(=O)c1nn(-c2ccc(C)c(C)c2)cc1O` stands “inactive”.
Consider `CCn1cc(Br)c(C(=O)Nc2ccc(C(=O)OC(C)C)cc2)n1`, for which the call was inactive.
Take `C=CC[N@@+]12CC[C@]34c5ccccc5N5/C=C6\C7N(/C=C(\C53)[C@@H](C[C@@H]41)/C(=C/CO)C2)c1ccccc1[C@@]71CC[N@@+]2(CC=C)C/C(=C\CO)[C@@H]6C[C@@H]12` (stereo not given in full): the call was inactive.
For the molecule `Cc1cccc(C(=O)OCC(=O)N2CCc3ccccc3C2)c1O`, the outcome was inactive.
In the case of `CC(C)c1ccc2[nH]c(O)c(N=NC(=O)c3ccc(CSc4nncn4C)cc3)c2c1`, the molecule was classed as inactive.
Consider `COC(=O)N/N=C/c1c[n+]([O-])c2ccccc2[n+]1[O-]`, for which the outcome was inactive.
Under `N[C@@H](CCl)C(=O)O` stands “inactive”; under `Cc1ccc(NC(=O)C2=C(O)CCn3c2nc2ccccc23)cc1`, “inactive”; under `O=C(CSc1nc2ccccc2c(=O)[nH]1)NCc1ccc(Cl)cc1`, “inactive”.
Under `CC(C)NC(=O)c1onc(CSc2ccc(F)c(F)c2)c1C(=O)O` stands “inactive”; under `Cc1ccc(-c2noc(-c3cc4ccccc4oc3=O)n2)cc1`, “inactive”.
In the case of `CCN(Cc1ccncc1)Cc1nc(-c2ccc(C(=O)OC)cc2)no1`, the molecule was classed as inactive.
Under `COc1ccc(-c2oc3cccnc3c2/C=C/c2ccc(OC)c(OC)c2)cc1` stands “inactive”.
Under `O=C(NCC1CC1)c1cc([N+](=O)[O-])cc([N+](=O)[O-])c1` stands “inactive”.
In the case of `CCOc1cc(C=O)cc(N=Nc2cccc([N+](=O)[O-])c2)c1O`, the result was inactive.
As for `N/C(=N\OC(=O)CCC1CCCC1)c1cccc([N+](=O)[O-])c1`, the call was inactive.
`CCOC(=O)c1ccc(N=Cc2c(O)c3ccccc3oc2=O)cc1`: the call was inactive.
As to `CCOC(=O)/C(=N\Nc1ccc(Br)cc1)N1CC(C)OC(C)C1` (stereo not given), the call was inactive.
As for `CC(C)(C)c1ccc(OCCC(=O)OCC(=O)NC(=O)NC2CCCC2)cc1`, the outcome was inactive.
For the molecule `CC(OC(=O)CCN=C1NS(=O)(=O)c2ccccc21)C(=O)Nc1ccc(F)c(F)c1F` (stereo not given), the call was inactive.
With `Nc1cnccc1C(=O)O`, the molecule was called inactive.
Under `O=C1CC(Nc2ccc3ccccc3c2)C(=O)N1Cc1ccccc1` (stereo not given) stands “inactive”.
Under `Cc1c(C(=O)Oc2cccc3ccccc23)cnn1-c1ccccc1` stands “inactive”.
Under `CC(=NCc1ccc2c(c1)OCO2)C1=C(O)c2ccccc2C1=O` stands “inactive”; under `CCOC(=O)C1=C(C)Nc2nc(SCC(=O)OC)nn2C1c1cc(F)cc(F)c1` (stereo not given), “inactive”; under `CC(=O)Oc1ccc(/C=N\NC(=O)c2cc3c(ccc4ccccc43)o2)cc1`, “inactive”.
As for `COC(=O)Cc1ccc(NC(=S)Nc2ccccn2)cc1`, the result was inactive.
Regarding `COc1ccc(NC(=O)ON=C2c3ccccc3-c3ccccc32)cc1`, the call was inactive.
Under `Nc1ccc(N=Nc2ccccc2)c2cccnc12` stands “inactive”.
`O=C(Nc1cccc(C(F)(F)F)c1)c1ccc2nc(-c3ccco3)c(-c3ccco3)nc2c1`: the result was inactive.
Under `Nc1cccc(-c2cc3ccccc3oc2=O)c1` stands “inactive”; under `CCOC(=O)c1sc(C)c2c(=O)n(CC(=O)c3ccc(Br)cc3)nnc12`, “inactive”.
`CCOC(=O)Cn1nc(-c2ccccc2)nc1-c1ccccc1`: the call was inactive.
Under `NC(N)=Nc1nc(-c2ccccc2)c2ccccc2n1` stands “inactive”.
